In the supplement of paper PMC9262897, “Low-cost anti-mycobacterial drug discovery using engineered E. coli” (Nature Communications, 2022):
Where a name gives a salt, the structure may show the parent alone. ± gives the standard deviation of the averaged measurements.

The compounds below were run on E. coli TESEC Mtb Alr (assay: growth (OD600 after 10 h); higher = more growth (less inhibition)). Settings: arabinose 100 nM; compound 0.1 mM; raw OD600 reference: median of DMSO wells 0.413, cell-free background 0.052.
Protocol: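 TESEC Mtb Alr E. coli (ΔaraC ΔtolC ΔentC Δalr ΔdadX, arabinose-inducible Mtb Alr) or the Alr+ wild-type control strain, grown in defined M9-fructose medium without D-alanine in 96-well plates with Prestwick library compounds at 0.1 mM and 1% DMSO. Low Alr induction is 0.1 µM arabinose and high induction is 10 mM arabinose.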

Going from `COc1ncnc(NS(=O)(=O)c2ccc(N)cc2)c1OC` [Sulfadoxine] to `C#Cc1cccc(Nc2ncnc3cc(OCCOC)c(OCCOC)cc23)c1` [Erlotinib], the growth falls from 0.4331 ± 0.0033 to 0.411 ± 0.005.

`c1ccc(C2CN3CCSC3=N2)cc1` (centres undefined) [Tetramisole hydrochloride] and `c1ccc([C@H]2CN3CCSC3=N2)cc1` [Levamisole hydrochloride] are within error of each other in growth: 0.408 ± 0.014 for the first, 0.413 ± 0.0046 for the second.

`CCCC1O[C@@H]2C[C@H]3[C@@H]4CCC5=CC(=O)C=C[C@]5(C)[C@H]4[C@@H](O)C[C@]3(C)[C@]2(C(=O)CO)O1` (some centres undefined) [Budesonide] and `C[C@H]1C[C@@H]2[C@H]([C@@H](O)C[C@@]3(C)[C@H]2CC[C@]3(O)C(=O)CO)[C@@]2(C)C=CC(=O)C=C12` [Methylprednisolone, 6-alpha] are within error of each other in growth: 0.4337 ± 0.004 for the first, 0.431 ± 0.0047 for the second.

`COc1cc2ncnc(Nc3ccc(F)c(Cl)c3)c2cc1OCCCN1CCOCC1` [Gefitinib] and `COc1cc2nc(N3CCN(C(=O)C4COc5ccccc5O4)CC3)nc(N)c2cc1OC` (centres undefined) [Doxazosin mesylate] are within error of each other in growth: 0.284 ± 0.2 for the first, 0.277 ± 0.2 for the second.

`C[C@@H](O)[C@H]1C(=O)N2C(C(=O)O)=C(SCCNC=N)C[C@H]12` [Imipenem] and `CN(Cc1cnc2nc(N)nc(N)c2n1)c1ccc(C(=O)N[C@@H](CCC(=O)O)C(=O)O)cc1` (racemic) [Amethopterin (R,S)] are within error of each other in growth: 0.165 ± 0.11 for the first, 0.244 ± 0.13 for the second.

Going from `CC(=O)Oc1ccccc1C(=O)Nc1ncc([N+](=O)[O-])s1` [Nitazoxanide] to `CC(=O)Oc1ccccc1C(=O)O` [Acetylsalicylic acid], the growth rises from 0.157 ± 0.039 to 0.413 ± 0.011.

`CC[C@H](C)[C@H](N)C1=N[C@H](C(=O)N[C@@H](CC(C)C)C(=O)N[C@H](CCC(=O)O)C(=O)N[C@H](C(=O)N[C@H]2CCCCNC(=O)[C@H](CC(N)=O)NC(=O)[C@@H](CC(=O)O)NC(=O)[C@H](Cc3cnc[nH]3)NC(=O)[C@@H](Cc3ccccc3)NC(=O)[C@H]([C@@H](C)CC)NC(=O)[C@@H](CCCN)NC2=O)[C@@H](C)CC)CS1` [Bacitracin] and `CC(=O)N(CC(O)CN(C(C)=O)c1c(I)c(C(=O)NCC(O)CO)c(I)c(C(=O)NCC(O)CO)c1I)c1c(I)c(C(=O)NCC(O)CO)c(I)c(C(=O)NCC(O)CO)c1I` (centres undefined) [Iodixanol] are within error of each other in growth: 0.421 ± 0.015 for the first, 0.406 ± 0.013 for the second.

Compared with `CCOC(=O)C1=C[C@]2(CC)CCCN3CCc4c(n1c1ccccc41)[C@@H]32` [Vinpocetine], `CN1CCN2c3ccccc3Cc3ccccc3C2C1` (centres undefined) [Mianserine hydrochloride] is higher in growth: 0.4094 ± 0.0032 for the first, 0.424 ± 0.0035 for the second.

`COc1ccccc1O` [Guaiacol] and `COc1ccc2cc(CCC(C)=O)ccc2c1` [Nabumetone] are within error of each other in growth: 0.407 ± 0.016 for the first, 0.399 ± 0.01 for the second.

Going from `C[C@]12CC[C@@H]3c4ccc(O)cc4C[C@@H](CCCCCCCCC[S+]([O-])CCCC(F)(F)C(F)(F)F)[C@H]3[C@@H]1CC[C@@H]2O` (some centres undefined) [Fulvestrant] to `CC(=O)[C@H]1CC[C@H]2[C@@H]3CCC4=CC(=O)CC[C@]4(C)[C@H]3CC[C@]12C` [Progesterone], the growth falls from 0.413 ± 0.03 to 0.292 ± 0.059.

First: CC(=O)O[C@H]1C[C@@H]2CC[C@@H]3[C@H](CC[C@@]4(C)[C@H]3C[C@H]([N+]3(C)CCCCC3)[C@@H]4OC(C)=O)[C@@]2(C)C[C@@H]1N1CCCCC1 [Vecuronium bromide]
Second: CC[C@H]1OC(=O)[C@H](C)[C@@H](O[C@H]2C[C@@](C)(OC)[C@@H](O)[C@H](C)O2)[C@H](C)[C@@H](O[C@@H]2O[C@H](C)C[C@H](N(C)C)[C@H]2O)[C@](C)(O)C[C@@H](C)CN(C)[C@H](C)[C@@H](O)[C@]1(C)O [Azithromycin]
The growth of the first is higher: 0.396 ± 0.0098 for the first, 0.05527 ± 0.00032 for the second.

`NS(=O)(=O)c1cc(C2(O)NC(=O)c3ccccc32)ccc1Cl` (centres undefined) [Chlorthalidone] and `CN1CCN(CCCN2c3ccccc3Sc3ccc(S(=O)(=O)N(C)C)cc32)CC1` [Thioproperazine dimesylate] are within error of each other in growth: 0.415 ± 0.01 for the first, 0.404 ± 0.0053 for the second.

`Clc1ccc2nsnc2c1NC1=NCCN1` [Tizanidine HCl] and `Nc1cc(-c2ccncc2)c[nH]c1=O` [Amrinone] are within error of each other in growth: 0.401 ± 0.0081 for the first, 0.38 ± 0.043 for the second.

Compared with `O=c1[nH]c(=O)n([C@H]2C[C@H](O)[C@@H](CO)O2)cc1C(F)(F)F` [Trifluridine], `O=C1C(O)=C(O)C(=O)C(O)=C1O` [Tetrahydroxy-1,4-quinone hydrate] is higher in growth: 0.077 ± 0.0037 for the first, 0.399 ± 0.012 for the second.

With `CCN(CC)CCNC(=O)c1cc(Br)c(N)cc1OC` [Bromopride] the growth was 0.4074 ± 0.0017.
